Assay outcomes: PubChem BioAssay, National Center for Advancing Translational Sciences (NCATS)
DRD3 antagonist = qHTS of D3 Dopamine Receptor Antagonist: qHTS | AID 652054, 2013 | D(3) dopamine receptor (Homo sapiens), P35462 | max response, negative = inhibition, % | hit rate 2.5% among 360,000 | D3R cells, DiscoveRx beta-arrestin luminescence, antagonist mode; hits give low values; in the data active means max response below about -50%; inconclusive means no clear call, values can overlap the other calls; further: on the % scale 0 is the no-effect control and ±100 the full control effect
Target sequence (P35462 whole entry, looked up): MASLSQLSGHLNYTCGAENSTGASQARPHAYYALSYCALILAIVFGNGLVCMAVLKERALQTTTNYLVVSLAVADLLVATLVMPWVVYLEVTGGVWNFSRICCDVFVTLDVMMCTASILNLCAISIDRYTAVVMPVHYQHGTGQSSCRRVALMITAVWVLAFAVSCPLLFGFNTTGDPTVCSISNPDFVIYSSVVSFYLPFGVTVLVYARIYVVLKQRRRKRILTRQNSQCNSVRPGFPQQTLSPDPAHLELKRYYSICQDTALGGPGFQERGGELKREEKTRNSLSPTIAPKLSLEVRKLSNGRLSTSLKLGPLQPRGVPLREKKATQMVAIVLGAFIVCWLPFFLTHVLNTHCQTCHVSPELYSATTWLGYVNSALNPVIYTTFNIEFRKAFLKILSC
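Cells plated overnight at 1500 cells/well, then exposed to library compounds with dopamine controls for 90 minutes at 37 degrees C. DiscoveRx reagent added for 30–60 minutes at room temperature; luminescence read, quantitative HTS format.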
KB-V1 cytotox = qHTS assay for MDR1-selective chemotherapeutics: Primary screen using the drug-selected MDR subline cells KB-V1; KB-V1 MDR cells viability, CellTiter-Glo, 72 h; Potency, µM (highest dose often 46.1 µM), most hits filed as cytotoxic; hit rate 3.4% among 400,000; further: potency means the concentration at half of the fitted maximal effect; on the % scale 0 is the no-effect control and ±100 the full control effect; nearly all actives have a fitted effect of over 60% in size
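In this primary screen, KB-V1 cells overexpressing P-gp are incubated with library compounds (lowest to highest concentration) for 72 h at 37 degrees C before a luminescent ATP viability read.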
KB-3-1 tox = qHTS assay for MDR1-selective chemotherapeutics: Primary screen using the parental adenocarcinoma cell KB-3-1; hit rate 1.4% among 400,000; KB-3-1 viability, CellTiter-Glo ATP luminescence, 72 h; Potency, µM (titrated, usually from 46.1 µM), hits mostly cytotoxic; AID 1347075, 2019; further: potency means the concentration at half of the fitted maximal effect; on the % scale 0 is the no-effect control and ±100 the full control effect; nearly all actives have a fitted effect of over 60% in size
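Using CellTiter-Glo luminescence, growth of non-resistant KB-3-1 adenocarcinoma cells is assessed 72 h after pin-tool compound addition at 37 °C. Normalized responses across the concentration series yield fitted curves.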
MCF10A rereplic = A quantitative high throughput screen for small molecules that induce DNA re-replication in MCF 10a normal breast cells | MCF 10A DNA re-replication, Hoechst nuclear intensity, 48 h | Potency, µM (titrated, usually from 46.1 µM), for inactives: top-dose activity, positive = re-replication, hits mostly activators | hit rate 2.9% among 350,000; further: potency means the concentration at half of the fitted maximal effect; % of control where 0% means no effect; nearly all actives have a fitted effect of over 50% in size
SW480 rerep = A quantitative high throughput screen for small molecules that induce DNA re-replication in SW480 colon adenocarcinoma cells; AID 624297, 2012; Potency, µM (highest dose often 46.1 µM), for inactives: top-dose re-replication activation, usual class: activators; hit rate 1.8% among 340,000; SW480 DNA re-replication, Hoechst DNA content imaging, 48 h; further: potency means the concentration at half of the fitted maximal effect; % of control where 0% means no effect; nearly all actives have a fitted effect of over 55% in size
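Image-based DNA-content assay: after two days of treatment, nuclei were labelled with the DNA dye Hoechst and imaged, and hits were compounds raising the count of nuclei showing high fluorescence intensity.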
D3 ag = qHTS of D3 Dopamine Receptor Agonist: qHTS; hit rate 0.58% among 410,000; D3R DiscoveRx beta-arrestin cells, luminescence, 90 min; AID 652048, 2013; max activation, %; D(3) dopamine receptor (Homo sapiens), P35462; in the data active means max activation above about 30%; further: 0% is about no effect
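Agonist-mode cell screen: cells plated at 1500/well and incubated overnight at 37 °C, then exposed to library compounds for 90 min at 37 °C. Detection reagent was added for 30–60 min at room temperature, and luminescence was read.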
The depositor's hits bear a star; i = inactive; ? = inconclusive; . = not tested or not shown. Shown are actives, neighbours in structure and some others; about 8.9% of the full set was active somewhere. Unless noted, the call rests on the fitted dose curve; in most records, active means well fitted curve in the direction sought with a large enough effect; inconclusive means small, poorly fitted or top-dose-only effect, or another doubt; inactive means no such curve, though single readings can be large; an effect the other way counts as inactive or inconclusive.

SMILES | DRD3 antagonist | KB-V1 cytotox | KB-3-1 tox | MCF10A rereplic | SW480 rerep | D3 ag
COC(=O)c1cccc(NC(=O)CN2CCN(Cc3ccccc3)CC2)c1 | -50* | i | i | -7% | -2% | -10
Cc1ccc2c(CC(=O)Nc3c(C(=O)c4ccc(F)cc4)oc4ccccc34)coc2c1 | . | ? | i | . | . | 4
O=[N+]([O-])c1c(NCCO)cc(N2CCCCCC2)c2nonc12 | -2 | i | i | 35% | 17% | 0
Fc1ccc(C(c2ccc(F)cc2)N2CCN(C/C=C/c3ccccc3)CC2)cc1 | ? | ? | ? | 23µM* | ? | -75
O=C(Nc1cc(SCCO)cc([N+](=O)[O-])c1)c1ccc(Br)o1 | 4 | 21µM* | ? | 17% | -6% | -6
Cc1cccc(CN2CCN(C(=O)c3ccccc3F)CC2)c1 | -78* | i | i | 2% | 4% | 0
Cc1ccc(C)c(Cn2nnc(C(=O)NCc3ccccc3)c2N)c1 | . | i | i | . | . | -17
COc1ccc2c(C)cc(SCc3c(C)noc3C)nc2c1 | 23 | i | i | 12µM* | ? | 9
CCOC(=O)c1[nH]c2ccccc2c1NC(=O)c1cc(OCC)c(OCC)c(OCC)c1 | . | i | i | . | . | 4
CCN(CC(=O)Nc1ccc(OC)c(OC)c1)S(=O)(=O)c1ccc(C)cc1 | 17 | 13µM* | i | 1% | -5% | -10
Cc1ccc(N2CCN(C(=O)c3cc(-c4ccc(F)cc4)[nH]c3C)CC2C)cc1 (configuration not stated) | 15 | ? | ? | 16% | 5% | 25
O=C(CSCc1ccc(F)cc1)N1CCN(c2ccc(Cl)cc2)CC1 | . | . | . | . | . | 80*
Cc1ccc(-c2nnc(Nc3ccc(C(=O)N(C)C)cc3)c3ccccc23)cc1S(=O)(=O)N(C)C | . | ? | i | . | . | -5
CC(=O)Nc1cc(-c2ccc(CO)cc2)cn2c(-c3ccc(F)cc3)cnc12 | -50* | i | i | . | . | -5
Cc1nn(-c2ccccc2)c(C)c1C(=O)OC/C(O)=C(\C#N)c1nc2ccccc2[nH]1 | 19 | i | i | ? | -2% | 6
COC(=O)CSc1nc2sc3c(c2c(=O)n1-c1ccccc1C)CC(C)(C)OC3 | . | i | i | . | . | -14
CCCN1C(=O)C(=O)c2cc(C)ccc21 | -11 | 8.2µM* | 6.5µM* | 89% | 6.5µM* | -31
COC(=O)CSc1nc2ccccc2nc1SCC(=O)OC | 15 | i | i | 23µM* | 18µM* | 13
CC(=O)Nc1cccc(Oc2nc(NCCN(C)C)nc3ccsc23)c1 | -19 | i | i | . | . | -24
O=C1/C(=C/c2ccccc2)CN(C(=O)CCN2CCOCC2)C/C1=C\c1ccccc1 | -77* | ? | i | 2.3µM* | ? | -19
COc1ccc(N2CCN(S(=O)(=O)CCNC(=O)COc3ccccc3C)CC2)cc1 | 12 | i | i | 9% | -2% | -6
COC(=O)c1[nH]c2cccc(OC)c2c1NC(=O)CCN1CCSCC1 | -21 | i | i | -2% | -82% | 1
CC1CCN(C(=O)c2[nH]c(C(F)(F)F)nc2-c2ccccc2)CC1 | -69* | i | i | . | . | 8
COCCN(C(=O)c1snc(C(N)=O)c1N)C(C(=O)NC1CCCCC1)c1ccc(F)cc1 (configuration not stated) | 10 | i | i | 16µM* | ? | 8
O=C(CCn1c(=O)c2cccn2c2cccnc21)N1CCN(c2ccccc2)CC1 | . | . | . | . | . | 4
SMILES | DRD3 antagonist | KB-V1 cytotox | KB-3-1 tox | MCF10A rereplic | SW480 rerep | D3 ag
C/C(=N\NC(=O)c1ccc(Cl)c(Cl)c1)c1ccccn1 | ? | i | ? | -24% | ? | -12
O=[N+]([O-])c1ccc(O)c(C=Nc2cccc3ccccc23)c1 | 0 | i | i | 16% | 1% | -14
COc1ccc(C(C)NC(=O)c2cccc([N+](=O)[O-])c2)cc1OC (configuration not stated) | -5 | 16µM* | i | -1% | 7% | 0
CCCCOc1ccc(C(O)(CCC)CCN2CCOCC2)cc1 (configuration not stated) | 15 | 10µM* | 23µM* | ? | ? | 2
CCOC(=O)/C(=C\c1ccc(N2CCC(c3ccccc3)=N2)cc1)C(C)=O | -5 | . | . | 1.5µM* | 1.5µM* | -18
COc1ccc(CCN(C(=O)c2ccc(F)cc2)C2=CC3CCC(C2)N3C)cc1OC (configuration not stated) | -56* | i | i | -2% | -4% | 2
CCc1nn(CC(=O)NCc2ccco2)c(=O)c2cc3c(OC)cccc3n12 | . | i | i | . | . | -10
O=C(NCCN1CCC(Cc2ccccc2)CC1)C1CCN(S(=O)(=O)N2CCC3(CC2)OCCO3)CC1 | -50* | i | i | 1% | 15% | -7
Cc1nc([N+](=O)[O-])c(Sc2nc3ccccc3n2C)n1Cc1ccccc1 | 4 | i | i | 15µM* | ? | 2
CC1=Nc2ccccc2/C1=C/c1c(N)n2c(S(=O)(=O)CC(C)C)nsc2nc1=O | -11 | i | i | 15µM* | 2% | 3
COc1cccc([C@H]2Nc3ccc(S(=O)(=O)Nc4cc(C)ccc4C)cc3[C@H]3C=CC[C@H]32)c1 | . | ? | i | . | . | -16
O=C(Nc1sc2c(c1C(=O)NCc1ccccc1)CCCC2)c1cc(=O)c2cc(Cl)ccc2o1 | . | ? | i | . | . | 4
COc1cc(Cl)c(C)cc1NC(=O)Cn1ncc2c([nH]c3ccccc32)c1=O | . | i | i | . | . | 6
COc1ccc(-c2cnc3c(c2)C(=O)N([C@H](C)CO)C[C@@H](C)[C@@H](CN(C)C(=O)NC2CCCC2)O3)cc1 | ? | i | i | . | . | -6
CN1CCN(c2nc(-c3ccc(Cl)cc3)nc3ccccc23)CC1 | -61* | i | i | 1% | 0% | -31
C/C=C(\C)C(=O)NCCN1C2=NC[C@H](Cc3ccccc3)N2C[C@@H]1Cc1ccc(OC)cc1 | -52* | i | i | 19% | -5% | 0
Cc1ccn(-c2ccc(NC(=O)c3cccs3)cc2)n1 | -9 | 12µM* | 21µM* | ? | -3% | 4
COc1ccc(CN(C(=O)Cc2c[nH]c3ccccc23)C(C(=O)NC2CCCCC2)c2ccc(C)o2)cc1 (configuration not stated) | 31 | ? | ? | ? | 12% | 0
